# Columns and labels:
# Assay in all cases: PBM binding z-score (relative to random genomic background probes); higher = stronger binding; sequences stand for … in GC…GCGATTGACAGCGTAGAATGAAGG
# [1] = system: RARb homodimer (NR concentration 270 nM)
# Procedure, shortened: (§1)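 Binding z-scores were set against random background probes. The data came from custom Agilent 4×180K protein-binding microarrays carrying double-stranded probes with 34-nt variable regions, incubated 1 h with ligand-free nuclear receptor dimers. Partner-specific antibodies detected binding, and scanned fluorescence was regression-normalized.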
# [2] = system: RARg:RXRa (NR concentration 270 nM, RXRa partner concentration 90 nM)
# Procedure, shortened: as §1
# [3] = system: RARg homodimer (NR concentration 270 nM)
# Procedure, shortened: as §1
# [4] = system: RXRa DBDmut IVT, anti-RXR (DBD mutation: RXRa K156A/R161A, NR concentration 90 nM)
# Procedure, shortened: as §1
# [5] = system: RXRa homodimer (NR concentration 180 nM)
# Procedure, shortened: as §1
# [6] = system: THRa:RXRa (NR concentration 90 nM, RXRa partner concentration 90 nM)
# Procedure, shortened: as §1
# [7] = system: THRa homodimer (NR concentration 90 nM)
# Procedure, shortened: as §1
# [8] = system: VDR:RXRa (NR concentration 270 nM, RXRa partner concentration 90 nM)
# Procedure, shortened: as §1
# [9] = system: VDR homodimer (NR concentration 270 nM)
# Procedure, shortened: as §1
Sequence,PBM binding z-score [1],PBM binding z-score [2],PBM binding z-score [3],PBM binding z-score [4],PBM binding z-score [5],PBM binding z-score [6],PBM binding z-score [7],PBM binding z-score [8],PBM binding z-score [9]
CCTAGCAGGCAAATCTGGGTCACTCAAGGCTTGA,1.85,1,0.802,0.0934,0.625,2.89,0.513,0.335,-0.357
AGAAGGAGGTTATTAAGATCAGGGAATTGCGGTC,1.32,0.881,0.837,0.39,1.36,1.18,0.884,1.89,1.23
GGAACGAGGGCATTCGAGTTGAGAGCATGGCGAT,0.91,1.14,1.31,2.99,1.05,3.58,-0.815,3.07,2.68
GGAACGAGGGCATTCGAGTTGATAGGATGGCGAT,0.729,1.11,1.28,3.32,0.734,3.21,-0.299,3.74,2.9
TGAATGAGGTTATTAGATCAGGGAACGTTGCAAA,0.387,1.36,0.893,1.46,1.66,2,0.756,0.99,0.942
CGTACTGGGCCACGAAAGGTCATTGATTCAGTGA,4.58,4.97,4.48,0.97,5.18,3.83,1.09,4.47,2.78
CGAACTAGGTCTTCCAGGACAGTGAATACATTGA,0.194,0.154,0.415,0.373,-0.0434,1.71,0.787,-0.0143,0.0101
ATATGTAGTTTAGCTGGGGTCATTCAGACTAGGC,3.66,3.73,2.48,2.23,5.23,4.49,3.19,5.22,5.03
TAGCGTAGGTCATTCAGGGGCCAGTATAGAAAGC,3.37,6.52,5.07,1.79,3.93,3.56,-0.427,3.37,1.25
TCAGACAGGTGAAGGTATCTCAGGTACGCAGTCG,0.873,0.518,0.586,1.55,0.95,1.2,0.503,0.814,0.113
TCATAAAGGTAATACAGGTGAAAGTCGGCATCTA,1.09,1.3,0.722,1.78,1.67,1.7,0.207,1.72,0.435
GCTATTTGTTGAAAGGGCAACCGAATGATTCTCG,2.2,1.01,1.26,1.28,0.98,0.638,0.181,0.521,0.657
GATACAGGGTCAGCTATAGGCCAGAGTATGGAAA,2.93,5.42,4.73,1.34,4.02,2.6,0.272,2.46,0.536
TAGCCTCGGTCATGCGGGCCAGTATAGTGTCGGC,1.58,1.57,2.52,-1.04,-0.228,-0.135,-0.62,-0.284,-0.697
TCATATAGGTAAACAGGTGATAGTCCGTAAGTTA,0.338,0.509,0.323,1.35,0.949,0.375,0.179,0.955,0.482
GCTGCCAGGTCAGGTTGGTCAGCTAACGGGTACG,2.65,2.55,3.29,0.47,1.5,2.51,1.16,1.03,0.33
CTCGAAAGGTCGGTTGAGGTGAGTATACGGATAA,2.15,2.63,2.54,0.556,1.95,5.09,1.33,2.14,0.68
ATATGTTGGTTAGCTGGGGTCATTCAGACTAGGC,3.55,3.66,2.3,1.91,4.97,4.21,3.57,5.16,5.32
TCTATTAGTTGATTAGGGAAACCGAAACAGCGGA,0.0312,0.311,0.329,1.18,0.472,0.12,0.159,0.846,0.507
CCTATTAGTTGACCATAAGGGCAACCAAAGCTCG,2.24,1.55,1.14,0.788,0.828,2.02,1.47,0.939,0.747
CGAACTAGGTCATTGACAGGACAGCGAATAGTAA,2.86,4.65,4.4,2.19,2.44,2.9,0.784,2.05,1.31
CCTAGTTGGTCAGGAGGTCATACACCGGATATGA,3.79,4.56,3.35,0.572,4.2,3.23,1.8,3.75,2.73
TCGAGTAGGTTAGGTGCATTCAGAATGGCGTCGA,0.197,-0.25,-0.0841,1.04,0.1,-0.142,-0.111,0.44,1.47
GCGATTAGTTGAAAGGGCAACCGAATGATTCTCG,1.82,1.14,1,0.582,1.27,0.405,-0.273,0.316,0.184
ACTAGCAGTCCAAGTTTGGGTCACTCAAACAAAG,1.97,0.986,0.834,0.395,0.691,2.16,1.07,0.754,0.0671
TCGAGTAGGTTAACAATGGGGCATTCAGCTTTCT,0.737,1.49,0.51,0.509,0.809,0.284,-0.587,0.406,-0.182

Sequence,PBM binding z-score [1],PBM binding z-score [2],PBM binding z-score [3],PBM binding z-score [4],PBM binding z-score [5],PBM binding z-score [6],PBM binding z-score [7],PBM binding z-score [8],PBM binding z-score [9]
CCTACTGGGCCAAAAAGGTCCTTGATGCCGATAA,0.795,-0.28,-0.148,-0.722,-0.259,-0.265,-0.242,-0.189,-0.393
TCATATAGGTAATACAGGTGAAAGTGGGCATCTA,0.844,0.777,0.705,2.06,1.3,0.901,0.52,1.47,0.577
TCATATACGTAAAAGGTGAAAGTCGGTGTGGTAA,1.94,1.27,0.986,1.98,2.01,1.36,0.293,1.43,0.435
TCTTGTAGATCACCAGGTTAAGAAAGCTGGCCAA,0.501,0.343,-0.0575,1.03,1.06,1.06,0.422,0.86,0.245
CCTTACGGGTCACGAGGTGATAGCACGACGAGCG,3.52,5.58,5.46,1.66,6.44,3.48,0.888,4.18,1.15
ATCGAAAGGTCGAAGGTGAGTAAACCCACCCGAA,2.45,4.43,3.92,1.23,4.9,2.15,0.0401,2.84,1.17
TCTTGTAGATCAAAGGTGAAGAAAGCCGAAGCCT,0.902,0.905,0.395,0.392,1.75,0.776,-0.461,0.74,-0.594
TAGGCTAGGTCAGATCGGGCCAGTATACGCTATA,2.06,2.87,3.61,-0.36,1.45,4.13,-0.412,0.927,-0.515
TCTAGTTGGTAAAAGGTCACACACTCGAAATGCG,5.28,6.21,5.8,2.17,6.64,4.08,2.3,4.89,2.75
GCTCGGAGGACAAGGTCAGATCTTTGTCCGTAGA,3.06,3.19,3.28,0.628,2.46,3.17,1.58,1.61,0.872
CGTCAAAGTTCAAGGTAACTTAACAGAAAGCAGC,3.81,5.06,6.29,4.24,4.36,2.71,0.957,3.73,2.74
CCTCCAAGGTCAAAGGTCAGTGAAGAGATGACGG,5.51,8.61,7.7,3.97,10,4.65,2.63,6.52,3.92
ACAGACAGGCGAGTGAAGGTAACTCAGCTGGACG,-0.318,-0.0341,-0.0147,-0.699,0.296,0.0808,-0.312,-0.451,-0.484
TGAATCAGGTTAAAGATCAGGGAACGTGGCGTCG,-7.29e-05,0.805,0.611,-0.0911,1.71,1.04,-0.365,0.238,-0.0211
ATCGAAAGGTCGAGGTAAGTATAGAGAAAGGGAA,2.39,4.25,4.27,0.467,4.6,2.58,0.233,2.36,0.546
ATATATAGGTTAGCTGGGGTCATTCAGACTAGGC,3.92,4.47,3.4,2.09,5.55,5.15,3.63,6.61,5.64
ACAGACAGGTGAAGAAGGTAACTCAGGCTATCAT,0.685,0.696,0.885,-0.215,0.527,1.32,0.0297,0.439,-0.131
ACTATTAGTTGAGACGAGGGCCACCGATAGGTTG,0.318,0.392,0.514,0.0416,0.26,-0.0155,-0.379,-0.293,-0.0608
CAAACTAGGTCAAGGGCAAAGTCGGTTTGTGCCA,4.17,3.94,4.68,2.01,3.06,3.27,1.43,2.54,1.79
CTTACTGGGCCAAGGTCATTGATCAGTCAAAGCA,3.49,4,3.2,2.11,3.65,3.43,2.31,3.44,3.76
GTACCAAGGTGAATAAGTCGTTGATGAGTAGGCG,0.43,0.827,0.671,-0.0366,0.742,1.21,0.531,0.0767,0.148
CGAACTAGGCCAAGGACAGTGAATCTCCGCACGC,0.591,-0.0156,0.663,0.163,-0.0922,1.35,0.94,-0.579,-0.0931
TCTTGTAGATCAGCAGGTTGAGAAAGCTGGCCAA,-0.505,-0.343,-0.727,0.441,0.0477,-0.234,-0.41,0.543,-0.222
CGAACTATGTCATCCAGGACAGTGAATACATTGA,0.612,0.908,1.14,0.468,0.578,1.71,0.973,1.05,0.592
ATATGTAGGTTTTCGGGTCATTCAGTTTGCGCAT,2.88,2.43,1.72,1.88,3.57,3.89,4.22,5.07,4.55
GGAACGAGGCCAAGTTGATAGCAGAGTTTGATGG,0.533,0.334,1.03,1.18,-0.0996,0.407,-0.535,-0.548,0.778

# — the supplement of paper PMC6555819
